Results on twelve targets are retold here after the supplement of paper PMC6411743.

Compound in the experiment: Nc1ncnc2c1ncn2[C@@H]1O[C@H](COP(=O)(O)OP(=O)(O)NP(=O)(O)O)[C@@H](O)[C@H]1O [adenylyl imidodiphosphate]
As to the kind of experiment: NP40-soluble protein abundance relative to vehicle (solubility fold change) (ratio); higher = more soluble protein in presence of AMP-PNP. In short, it runs like this: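 Crude Jurkat lysate, prepared by Dounce homogenisation, was exposed to eight concentrations from 0.1 to 10 mM for 10 min at room temperature and then 3 min at 37 °C. Solubilisation used 0.8% NP40 with benzonase for 60 min at 4 °C, followed by ultracentrifugation and TMT labelling of the supernatant for LC-MS/MS. After vsn normalisation of intensities, each value is the fold change against the detergent-processed vehicle within each replicate, across three independent experiments.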

± gives the standard deviation of the averaged measurements. About 6,200 targets were measured; listed, in parts, are those with the largest changes and a random draw of the rest.

Chain of UniProt Q13506 (Q13506 whole entry, one chain of several): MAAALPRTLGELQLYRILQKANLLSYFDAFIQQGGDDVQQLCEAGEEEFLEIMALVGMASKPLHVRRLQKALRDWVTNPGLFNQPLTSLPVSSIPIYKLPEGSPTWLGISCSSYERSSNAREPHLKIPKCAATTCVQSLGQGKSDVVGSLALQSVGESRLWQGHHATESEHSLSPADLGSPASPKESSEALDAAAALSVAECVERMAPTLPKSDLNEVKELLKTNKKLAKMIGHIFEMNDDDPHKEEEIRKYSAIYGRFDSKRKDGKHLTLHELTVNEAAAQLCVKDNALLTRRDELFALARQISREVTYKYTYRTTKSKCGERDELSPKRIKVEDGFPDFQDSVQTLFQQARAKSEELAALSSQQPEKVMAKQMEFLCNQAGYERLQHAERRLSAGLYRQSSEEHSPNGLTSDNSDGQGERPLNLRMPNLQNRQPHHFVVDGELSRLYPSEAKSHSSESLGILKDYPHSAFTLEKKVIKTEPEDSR
Chain of UniProt O43795 (O43795 whole entry, one chain of several): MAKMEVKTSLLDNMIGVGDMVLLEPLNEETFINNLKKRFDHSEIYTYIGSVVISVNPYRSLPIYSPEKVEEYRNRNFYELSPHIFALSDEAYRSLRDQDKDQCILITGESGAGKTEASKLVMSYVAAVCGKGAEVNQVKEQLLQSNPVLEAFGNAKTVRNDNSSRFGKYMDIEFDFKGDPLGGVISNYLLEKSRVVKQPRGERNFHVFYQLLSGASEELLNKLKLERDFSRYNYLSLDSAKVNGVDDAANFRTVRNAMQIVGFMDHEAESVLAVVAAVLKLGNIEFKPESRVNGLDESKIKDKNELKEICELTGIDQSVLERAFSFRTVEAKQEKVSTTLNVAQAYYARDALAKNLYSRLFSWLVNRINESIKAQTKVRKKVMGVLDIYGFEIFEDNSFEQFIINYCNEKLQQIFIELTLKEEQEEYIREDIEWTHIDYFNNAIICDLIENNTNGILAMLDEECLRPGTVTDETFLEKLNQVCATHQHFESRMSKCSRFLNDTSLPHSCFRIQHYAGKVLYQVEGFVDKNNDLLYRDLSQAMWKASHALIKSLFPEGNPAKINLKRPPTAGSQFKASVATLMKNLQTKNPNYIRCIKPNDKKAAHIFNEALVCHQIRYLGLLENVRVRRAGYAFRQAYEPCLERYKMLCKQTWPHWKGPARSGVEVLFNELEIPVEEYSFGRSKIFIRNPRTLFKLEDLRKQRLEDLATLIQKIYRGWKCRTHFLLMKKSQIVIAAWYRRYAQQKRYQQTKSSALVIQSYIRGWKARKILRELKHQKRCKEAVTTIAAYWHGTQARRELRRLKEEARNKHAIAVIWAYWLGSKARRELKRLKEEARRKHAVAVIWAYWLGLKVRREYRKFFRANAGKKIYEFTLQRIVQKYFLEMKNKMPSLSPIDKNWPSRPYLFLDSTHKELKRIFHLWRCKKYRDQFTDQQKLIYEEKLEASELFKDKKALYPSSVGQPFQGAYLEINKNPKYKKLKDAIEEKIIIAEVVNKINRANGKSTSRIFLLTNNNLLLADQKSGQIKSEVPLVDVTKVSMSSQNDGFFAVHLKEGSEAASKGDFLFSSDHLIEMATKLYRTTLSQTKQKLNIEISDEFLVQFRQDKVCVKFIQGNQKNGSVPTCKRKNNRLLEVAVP
Chain of UniProt O75821 (O75821 whole entry, one chain of several): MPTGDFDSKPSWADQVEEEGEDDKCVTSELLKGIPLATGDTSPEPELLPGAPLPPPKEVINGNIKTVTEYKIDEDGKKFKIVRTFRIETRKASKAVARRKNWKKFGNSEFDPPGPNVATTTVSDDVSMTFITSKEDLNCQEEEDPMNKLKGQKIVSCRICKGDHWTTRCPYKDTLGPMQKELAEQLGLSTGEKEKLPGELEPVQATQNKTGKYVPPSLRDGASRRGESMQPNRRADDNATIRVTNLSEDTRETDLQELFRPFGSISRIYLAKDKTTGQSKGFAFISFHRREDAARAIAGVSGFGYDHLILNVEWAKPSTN
Chain of UniProt Q9H2H9 (Q9H2H9 whole entry, one chain of several): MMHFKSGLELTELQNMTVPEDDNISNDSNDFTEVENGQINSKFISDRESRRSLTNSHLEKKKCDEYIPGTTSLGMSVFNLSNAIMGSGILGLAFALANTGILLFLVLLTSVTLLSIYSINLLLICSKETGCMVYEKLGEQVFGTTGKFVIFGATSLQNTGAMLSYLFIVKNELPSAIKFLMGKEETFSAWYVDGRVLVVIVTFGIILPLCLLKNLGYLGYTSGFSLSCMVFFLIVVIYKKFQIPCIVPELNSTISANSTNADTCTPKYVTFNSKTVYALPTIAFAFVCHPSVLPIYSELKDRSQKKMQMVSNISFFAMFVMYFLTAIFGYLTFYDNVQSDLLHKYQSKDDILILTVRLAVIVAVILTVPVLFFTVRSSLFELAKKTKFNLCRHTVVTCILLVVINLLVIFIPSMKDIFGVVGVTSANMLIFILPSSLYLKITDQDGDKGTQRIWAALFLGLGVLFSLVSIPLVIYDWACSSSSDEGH
Chain of UniProt O60508 (O60508 whole entry, one chain of several): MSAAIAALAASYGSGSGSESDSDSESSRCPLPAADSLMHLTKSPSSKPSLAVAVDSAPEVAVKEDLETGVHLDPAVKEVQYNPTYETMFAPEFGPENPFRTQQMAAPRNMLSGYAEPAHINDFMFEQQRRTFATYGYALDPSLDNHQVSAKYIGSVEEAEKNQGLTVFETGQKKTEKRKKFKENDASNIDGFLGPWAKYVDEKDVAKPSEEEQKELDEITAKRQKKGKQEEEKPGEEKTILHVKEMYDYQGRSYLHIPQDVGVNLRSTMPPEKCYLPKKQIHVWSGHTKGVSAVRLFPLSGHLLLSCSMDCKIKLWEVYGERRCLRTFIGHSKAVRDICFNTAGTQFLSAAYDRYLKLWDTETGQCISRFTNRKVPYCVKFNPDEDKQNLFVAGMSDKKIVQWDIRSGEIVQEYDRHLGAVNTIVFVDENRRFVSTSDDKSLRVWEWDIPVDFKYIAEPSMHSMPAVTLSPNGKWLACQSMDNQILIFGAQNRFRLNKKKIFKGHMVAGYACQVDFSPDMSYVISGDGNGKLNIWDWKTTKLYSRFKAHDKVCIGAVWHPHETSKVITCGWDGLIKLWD
Chain of UniProt Q8TAQ2 (Q8TAQ2 whole entry, one chain of several): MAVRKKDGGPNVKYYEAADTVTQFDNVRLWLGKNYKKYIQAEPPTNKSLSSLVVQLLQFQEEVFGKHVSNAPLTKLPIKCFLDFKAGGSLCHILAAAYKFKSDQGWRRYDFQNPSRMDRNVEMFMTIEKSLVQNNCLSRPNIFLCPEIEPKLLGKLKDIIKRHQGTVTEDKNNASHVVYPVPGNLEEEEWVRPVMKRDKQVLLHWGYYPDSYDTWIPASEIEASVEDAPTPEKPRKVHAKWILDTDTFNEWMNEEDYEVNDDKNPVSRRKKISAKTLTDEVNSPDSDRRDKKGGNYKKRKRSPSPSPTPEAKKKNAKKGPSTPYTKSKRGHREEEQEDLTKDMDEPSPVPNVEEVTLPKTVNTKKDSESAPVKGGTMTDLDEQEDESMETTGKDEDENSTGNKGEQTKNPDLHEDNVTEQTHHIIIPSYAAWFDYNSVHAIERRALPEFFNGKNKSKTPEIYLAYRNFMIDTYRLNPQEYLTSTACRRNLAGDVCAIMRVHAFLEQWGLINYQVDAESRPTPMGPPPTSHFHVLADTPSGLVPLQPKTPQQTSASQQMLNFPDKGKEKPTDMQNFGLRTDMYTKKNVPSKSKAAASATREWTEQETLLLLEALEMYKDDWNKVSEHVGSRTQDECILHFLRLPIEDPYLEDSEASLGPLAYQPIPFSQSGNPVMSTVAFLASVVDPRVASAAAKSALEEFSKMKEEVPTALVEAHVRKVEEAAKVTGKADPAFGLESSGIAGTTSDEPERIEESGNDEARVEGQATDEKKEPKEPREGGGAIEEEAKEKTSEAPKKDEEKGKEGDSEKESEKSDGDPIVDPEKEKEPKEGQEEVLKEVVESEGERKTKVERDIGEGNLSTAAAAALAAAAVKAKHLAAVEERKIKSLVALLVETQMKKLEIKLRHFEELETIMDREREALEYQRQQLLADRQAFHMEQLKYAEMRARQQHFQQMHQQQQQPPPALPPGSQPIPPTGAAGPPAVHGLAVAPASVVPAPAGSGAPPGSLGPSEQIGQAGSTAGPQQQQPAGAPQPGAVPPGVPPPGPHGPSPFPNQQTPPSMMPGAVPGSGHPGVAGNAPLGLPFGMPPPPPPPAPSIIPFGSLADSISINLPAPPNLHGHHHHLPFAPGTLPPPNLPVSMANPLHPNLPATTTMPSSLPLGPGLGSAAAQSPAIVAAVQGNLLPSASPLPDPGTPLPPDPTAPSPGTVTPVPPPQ
Chain of UniProt Q9UJV9 (Q9UJV9 whole entry, one chain of several): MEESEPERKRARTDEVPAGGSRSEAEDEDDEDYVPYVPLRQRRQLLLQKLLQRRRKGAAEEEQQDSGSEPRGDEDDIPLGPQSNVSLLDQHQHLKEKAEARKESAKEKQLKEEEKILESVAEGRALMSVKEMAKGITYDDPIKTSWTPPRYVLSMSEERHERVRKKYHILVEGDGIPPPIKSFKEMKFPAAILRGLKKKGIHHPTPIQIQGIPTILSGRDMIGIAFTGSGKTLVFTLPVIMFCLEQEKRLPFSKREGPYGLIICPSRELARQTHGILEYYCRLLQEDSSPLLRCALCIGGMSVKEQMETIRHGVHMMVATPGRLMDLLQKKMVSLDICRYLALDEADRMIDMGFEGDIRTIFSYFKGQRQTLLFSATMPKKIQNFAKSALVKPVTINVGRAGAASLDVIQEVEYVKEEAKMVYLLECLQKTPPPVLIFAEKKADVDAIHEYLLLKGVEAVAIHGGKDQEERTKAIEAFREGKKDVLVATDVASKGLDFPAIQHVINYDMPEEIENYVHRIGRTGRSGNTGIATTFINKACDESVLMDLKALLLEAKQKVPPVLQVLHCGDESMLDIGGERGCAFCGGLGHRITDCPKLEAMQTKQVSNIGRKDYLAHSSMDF

On to C5orf51 (UniProt A6NDU8), for which the NP40-soluble protein abundance (concentration: 1mM) worked out at 1.04 ± 0.014; the NP40-soluble protein abundance (concentration: 2mM) is 1.03 ± 0.025; the NP40-soluble protein abundance (concentration: 4mM) stood at 1.01 ± 0.025; the NP40-soluble protein abundance (concentration: 6mM) was found to be 0.9735 ± 0.0065; the NP40-soluble protein abundance (concentration: 8mM) came out at 0.953 ± 0.017; the NP40-soluble protein abundance (concentration: 10mM) was 0.95 ± 0.05.
With “F8VXC8|Q8TAQ2|Q8TAQ2-2|Q8TAQ2-3 (UniProt Q8TAQ2)”, the NP40-soluble protein abundance was 1.03 ± 0.034 (concentration: 1mM); 1.07 ± 0.04 (concentration: 2mM); 1.04 ± 0.047 (concentration: 4mM); 1.04 ± 0.1 (concentration: 6mM); 1.04 ± 0.064 (concentration: 8mM); 1.09 ± 0.1 (concentration: 10mM).
Take FAM20B (UniProt O75063): the NP40-soluble protein abundance is, setting by setting: (concentration: 1mM) 0.973 ± 0.02; (concentration: 2mM) 0.993 ± 0.022; (concentration: 4mM) 0.978 ± 0.024; (concentration: 6mM) 0.99 ± 0.024; (concentration: 8mM) 0.963 ± 0.016; (concentration: 10mM) 1 ± 0.042.
Consider F8VQE1|Q9UHB6|Q9UHB6-2 (UniProt Q9UHB6), for which the NP40-soluble protein abundance reads like this: (concentration: 1mM) 1.17 ± 0.073; (concentration: 2mM) 1.28 ± 0.2; (concentration: 4mM) 1.33 ± 0.12; (concentration: 6mM) 1.39 ± 0.18; (concentration: 8mM) 1.37 ± 0.17; (concentration: 10mM) 1.58 ± 0.21.
For C9JYN0|Q16563-2|Q16563 (UniProt Q16563), the NP40-soluble protein abundance is, setting by setting: (concentration: 1mM) 1.01 ± 0.015; (concentration: 2mM) 1.06 ± 0.12; (concentration: 4mM) 1.05 ± 0.042; (concentration: 6mM) 1.12 ± 0.12; (concentration: 8mM) 1.12 ± 0.057; (concentration: 10mM) 1.14 ± 0.17.
On to UniProt O60508|Q5SRN1, for which the NP40-soluble protein abundance is, setting by setting: (concentration: 1mM) 1.03 ± 0.018; (concentration: 2mM) 1.07 ± 0.029; (concentration: 4mM) 1.06 ± 0.026; (concentration: 6mM) 1.09 ± 0.059; (concentration: 8mM) 1.08 ± 0.044; (concentration: 10mM) 1.13 ± 0.056.
Turning to “E7ESS3|K7EKW3|Q71RG4|Q71RG4-2 (UniProt Q71RG4)”, the NP40-soluble protein abundance (concentration: 1mM) is 1.01 ± 0.037; the NP40-soluble protein abundance (concentration: 2mM) was determined as 1.03 ± 0.045; the NP40-soluble protein abundance (concentration: 4mM) was 1 ± 0.039; the NP40-soluble protein abundance (concentration: 6mM) was determined as 0.996 ± 0.012; the NP40-soluble protein abundance (concentration: 8mM) amounted to 1.01 ± 0.037; the NP40-soluble protein abundance (concentration: 10mM) was found to be 1 ± 0.032.
With J3KNN5|Q9UJV9 (UniProt Q9UJV9), the NP40-soluble protein abundance runs as follows: (concentration: 1mM) 1.11 ± 0.029; (concentration: 2mM) 1.1 ± 0.043; (concentration: 4mM) 1.13 ± 0.073; (concentration: 6mM) 1.12 ± 0.035; (concentration: 8mM) 1.15 ± 0.053; (concentration: 10mM) 1.22 ± 0.065.
B8ZZS2|Q13506|Q13506-2 (UniProt Q13506): the NP40-soluble protein abundance by setting is: (concentration: 1mM) 0.9966 ± 0.0056; (concentration: 2mM) 1.02 ± 0.019; (concentration: 4mM) 0.9788 ± 0.0084; (concentration: 6mM) 1.024 ± 0.0073; (concentration: 8mM) 1.01 ± 0.029; (concentration: 10mM) 1.008 ± 0.0093.
On to F8VX04|Q9H2H9 (UniProt Q9H2H9), for which the NP40-soluble protein abundance reads like this: (concentration: 1mM) 1.14 ± 0.1; (concentration: 2mM) 1.36 ± 0.19; (concentration: 4mM) 1.1 ± 0.051; (concentration: 6mM) 1.06 ± 0.094; (concentration: 8mM) 1.01 ± 0.087; (concentration: 10mM) 1.13 ± 0.19.
Regarding E9PDF6|O43795|O43795-2 (UniProt O43795), the NP40-soluble protein abundance reads like this: (concentration: 1mM) 2.06 ± 0.29; (concentration: 2mM) 2.04 ± 0.2; (concentration: 4mM) 2.31 ± 0.29; (concentration: 6mM) 2.37 ± 0.28; (concentration: 8mM) 2.45 ± 0.32; (concentration: 10mM) 2.39 ± 0.27.
Regarding K7ER90|O75821|K7EL60 (UniProt O75821), the NP40-soluble protein abundance (concentration: 1mM) was determined as 1.02 ± 0.075; the NP40-soluble protein abundance (concentration: 2mM) was 1.1 ± 0.077; the NP40-soluble protein abundance (concentration: 4mM) was found to be 1.11 ± 0.095; the NP40-soluble protein abundance (concentration: 6mM) came to 1.24 ± 0.045; the NP40-soluble protein abundance (concentration: 8mM) amounted to 1.27 ± 0.074; the NP40-soluble protein abundance (concentration: 10mM) was 1.42 ± 0.14.
